Most compounds without a hit are left out; they make up all but 3.4% or so of the library.
GPR151 ag = activators of human GPR151, primary screen, cell-based, PathHunter beta-arrestin, luminescence; G-protein coupled receptor 151 (Homo sapiens), Q8TDV0; PathHunter beta-arrestin GPR151 cells; activation, % at 11.2 µM; 650,000 tested, 1% active; in the data active = activation above about 4.9%;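 note: 0% = median of compound wells and 100% = cells with positive control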
FBW7 act = FBW7 E3 ligase activators, primary screen, biochemical, AlphaScreen, human. 650,000 tested, 0.13% active. AlphaScreen FBW7–phospho-cyclin E peptide binding, activator screen. normalized activity (activation), % at 26.1 µM; in the data active = normalized activity above about 1.9%;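 note: purified mutant Fbw7 with reduced substrate affinity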
Target sequence (Q969H0 whole entry, looked up): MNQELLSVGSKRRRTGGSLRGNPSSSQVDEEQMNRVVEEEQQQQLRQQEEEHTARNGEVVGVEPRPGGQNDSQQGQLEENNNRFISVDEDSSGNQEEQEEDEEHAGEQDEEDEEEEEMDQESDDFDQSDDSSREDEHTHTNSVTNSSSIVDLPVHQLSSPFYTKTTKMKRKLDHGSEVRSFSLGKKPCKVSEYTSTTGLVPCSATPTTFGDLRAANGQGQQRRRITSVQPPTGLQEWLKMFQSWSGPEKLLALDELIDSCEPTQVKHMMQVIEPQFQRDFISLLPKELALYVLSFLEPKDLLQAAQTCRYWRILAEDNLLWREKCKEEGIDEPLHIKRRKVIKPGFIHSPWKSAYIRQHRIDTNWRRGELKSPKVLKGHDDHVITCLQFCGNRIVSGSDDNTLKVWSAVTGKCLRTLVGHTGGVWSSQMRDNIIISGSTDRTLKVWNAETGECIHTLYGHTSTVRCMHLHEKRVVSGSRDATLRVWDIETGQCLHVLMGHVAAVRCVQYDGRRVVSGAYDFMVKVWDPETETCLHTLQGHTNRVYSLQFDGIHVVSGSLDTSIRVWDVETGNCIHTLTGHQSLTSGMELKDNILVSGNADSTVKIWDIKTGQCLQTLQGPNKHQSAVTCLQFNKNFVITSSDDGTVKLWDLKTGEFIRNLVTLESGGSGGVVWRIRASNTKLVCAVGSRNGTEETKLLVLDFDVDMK
TEAD-YAP inh = TEAD-YAP interaction inhibition, primary screen, TEAD-YAP interaction inhibitor project, luminescence, HEK-TIYL cells. inhibition, % at 9.12 µM. TEAD-Gal4/YAP UAS-luciferase luminescence. 640,000 tested, 1.4% active; in the data active = inhibition above about 32%;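 note: 0% = median of test compound wells and 100% = reference inhibitor wells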
MITF inh = MITF inhibitors, primary screen, biochemical, AlphaScreen, human; Microphthalmia-associated transcription factor (Homo sapiens), O75030; AlphaScreen MITF homodimerization, bead proximity signal; AID 1259374, 2018; inhibition, % at 2.6 µM; 650,000 tested, 0.91% active; in the data active = inhibition above about 50%;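 note: 0% = vehicle wells with protein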
An asterisk follows results filed as active.

For Cc1ccnc(NC(=O)COc2ccc(Br)cc2Cl)c1 the results were GPR151 ag -2, FBW7 act 0, TEAD-YAP inh 93* and MITF inh -6.
COc1ccc(S(=O)(=O)Oc2cccc3ccc(C)nc23)cc1OC was read as GPR151 ag 4, FBW7 act 1.9*, TEAD-YAP inh 9 and MITF inh 10.
For CC(=O)c1cccc(-c2nc(NCc3ccccc3)c3ncn(C(C)C)c3n2)c1 the results were GPR151 ag 0, FBW7 act 0, TEAD-YAP inh 10 and MITF inh -4.
`COC(=O)C1CCN(Cc2ccc(OCC(O)CN(C)Cc3ccccc3)cc2)CC1` (stereo unspecified) gave GPR151 ag 1, FBW7 act 0, TEAD-YAP inh -3 and MITF inh 3.
`Oc1cc2c(cc1O)C1c3ccc(O)c(O)c3OCC1(O)C2` (stereo unspecified) gave GPR151 ag -2, FBW7 act 0, TEAD-YAP inh 21 and MITF inh 116*.
`O=c1c(O)cc2c(-c3ccccc3)c3cc(O)c(O)c(Br)c3oc-2c1Br` gave GPR151 ag 0, FBW7 act -1, TEAD-YAP inh -5 and MITF inh 96*.
Cc1sc2nc(SCC(=O)c3ccccc3)[nH]c(=O)c2c1C was read as GPR151 ag -1, FBW7 act 0, TEAD-YAP inh 1 and MITF inh -4.
For CC(C)C(=O)Nc1cc(-c2nc3cc(C(C)C)ccc3o2)ccc1Cl the results were GPR151 ag 0, FBW7 act 0, TEAD-YAP inh 45* and MITF inh -15.
For OCCNc1ncnc2scc(-c3ccccc3)c12 the results were GPR151 ag 0, FBW7 act 1, TEAD-YAP inh 19 and MITF inh 20.
O=[N+]([O-])c1cccc(/C=C/c2ccc3cccc(O)c3n2)c1 was read as GPR151 ag -2, FBW7 act 0, TEAD-YAP inh -37 and MITF inh 8.
`Cc1nc(NCC2COc3ccccc3O2)c2c(C)c(C)sc2n1` (stereo unspecified) gave GPR151 ag 3, FBW7 act 0, TEAD-YAP inh 47* and MITF inh -12.
Screening NC(=O)c1ccc(-c2nc(NCCc3ccc(O)cc3)c3ncn(C4CCCCC4)c3n2)cc1 returned GPR151 ag 1, FBW7 act 0, TEAD-YAP inh 44* and MITF inh 0.
Screening COc1ccc(C(=O)Nc2ccc(OCc3ccccc3)cc2)c(OC)c1 returned GPR151 ag -1, FBW7 act 0, TEAD-YAP inh 90* and MITF inh 15.
`CSc1nnc(C)c(=O)n1COC(=O)c1ccccc1I` gave GPR151 ag -1, FBW7 act 0, TEAD-YAP inh 7 and MITF inh 2.
Screening Cc1cc(NC(c2cccc([N+](=O)[O-])c2)c2ccc3cccnc3c2O)no1 (stereo unspecified) returned GPR151 ag 1, FBW7 act -1, TEAD-YAP inh 86* and MITF inh 7.
Screening CNC(=S)N1CCC(NC(=O)C(Cc2ccc(OC)cc2)NC(C)=O)CC1 (stereo unspecified) returned GPR151 ag 3, FBW7 act 2.4*, TEAD-YAP inh -15 and MITF inh 5.
Screening O=C(Cn1ccc2ccccc21)N1CCC(Cn2cnc3ccccc32)CC1 returned GPR151 ag 0, FBW7 act 0, TEAD-YAP inh -8 and MITF inh -1.
Screening CC(C(=O)Nc1ccc(Cl)cc1)N1c2cccc3cccc(c23)S1(=O)=O (stereo unspecified) returned GPR151 ag -1, FBW7 act 0, TEAD-YAP inh 9 and MITF inh -17.
`COc1cc(C(Nc2ccccn2)c2ccc3ccc(C)nc3c2O)cc(OC)c1O` (stereo unspecified) gave GPR151 ag -1, FBW7 act 0, TEAD-YAP inh 33* and MITF inh 19.
For CN(C)c1cccc(Nc2nc(NC3CC3)c3ncn(-c4ccsc4)c3n2)c1 the results were GPR151 ag 0, FBW7 act 0, TEAD-YAP inh 33* and MITF inh 0.
`Cc1cccc(NC(=O)c2cnc(N3CCN(c4ncccn4)CC3)c3ccccc23)n1` gave GPR151 ag 0, FBW7 act 0, TEAD-YAP inh 53* and MITF inh -4.
`CC1CCc2sc(NC(=O)c3cccc(Oc4ccccc4)c3)c(C(N)=O)c2C1` (stereo unspecified) gave GPR151 ag -1, FBW7 act 0, TEAD-YAP inh -9 and MITF inh 0.
Screening CCOc1cccc(/C=N/NC(=S)Nc2ccccc2[N+](=O)[O-])c1O returned GPR151 ag 3, FBW7 act 0, TEAD-YAP inh 71* and MITF inh 12.
`O=C(Nc1nc(-c2c[nH]c3ccccc23)cs1)c1n[nH]c(=O)c2ccccc12` gave GPR151 ag 2, FBW7 act 0, TEAD-YAP inh 36* and MITF inh -4.
Screening Cc1cccc(Nc2cc3c4c(ccc5c4c2C(=O)N(c2cccc(C)c2)C5=O)C(=O)N(c2cccc(C)c2)C3=O)c1 returned GPR151 ag 1, FBW7 act 0, TEAD-YAP inh 2 and MITF inh -7.
Screening CCC(C)NS(=O)(=O)c1ccc(Cc2ccc(S(=O)(=O)NC(C)CC)cc2)cc1 (stereo unspecified) returned GPR151 ag 1, FBW7 act 0, TEAD-YAP inh 34* and MITF inh 6.
Screening c1ccc(-c2csc(Nc3nc4cc5c(cc4s3)OCO5)n2)nc1 returned GPR151 ag -2, FBW7 act -2, TEAD-YAP inh 90* and MITF inh 62*.
Cc1ccc(N/C(N)=N/c2nc(C)cc(N3CCCC3)n2)c(C)c1 was read as GPR151 ag 1, FBW7 act 0, TEAD-YAP inh 34* and MITF inh 4.
Screening COc1ccc(CN2CCC(N3CCCCC3)CC2)c(OC)c1C returned GPR151 ag 0, FBW7 act 0, TEAD-YAP inh 0 and MITF inh 41.
`O=C(Cc1ccc(N2CCC(NCCn3ccnc3)CC2)cc1)N1CCCC1` gave GPR151 ag 0, FBW7 act 0, TEAD-YAP inh -9 and MITF inh 1.
CNc1ccc(/C=C2\CS(=O)(=O)c3ccc(F)cc3C2=O)cc1[N+](=O)[O-] was read as GPR151 ag 1, FBW7 act 0, TEAD-YAP inh -2 and MITF inh 5.
Screening COc1ccccc1C(=O)O/N=C(\N)c1ccccn1 returned GPR151 ag -8, FBW7 act 0, TEAD-YAP inh 38* and MITF inh 1.
Screening CCCCC(C)(C)[C@H](O)/C=C/[C@H]1C=CC(=O)[C@@H]1CCCCCCC(=O)O returned GPR151 ag -1 and MITF inh 12.
Screening CSc1ccc2nc(N3CCN(C(=O)c4c(C)cnn4C)CC3)sc2c1 returned GPR151 ag 0, FBW7 act 0, TEAD-YAP inh 44* and MITF inh -22.
For Nc1cccc2c1C(=O)N(CC(=O)O)C2=O the results were GPR151 ag -1, FBW7 act 0, TEAD-YAP inh -3 and MITF inh 6.

Compound activity deposited in PubChem by The Scripps Research Institute Molecular Screening Center.
